Laboratory results taken from PubChem BioAssay (EPA / NIEHS).
The source made the active and inactive calls. The calls were made as follows: active = hit-call score of the fitted dose curve at least 0.9, where 1 is the maximum; inactive = score below 0.9. Peptide text beside a SMILES is read from it.

What was measured:
[1] = ATG_GLI_CIS: Attagene CIS-FACTORIAL HepG2 Assay for human Zinc Finger Protein GLI1 (AID 2282945); conditions: HepG2, Attagene cis-factorial reporter mRNA, GLI element; actives raise or lower the signal
In short: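 Transiently transfected HepG2 cells report endogenous transcription factor activity via cis-element-driven reporter units. After 24 h compound exposure, reporter mRNA was measured by RT-PCR with capillary electrophoresis; bidirectional fitting against DMSO baseline.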

[2] = biological target: Bile acid receptor (Homo sapiens) (UniProt Q96RI1); assay: ATG_IR1_CIS: Attagene CIS-FACTORIAL HepG2 Assay for human Nuclear Receptor Subfamily 1 Group H Member 4 (NR1H4), IR1 submotif (AID 2282946); conditions: IR1 reporter transcription, actives raise or lower the signal
In short: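 Fluorescence of capillary-separated, HpaI-digested RT-PCR reporter products gave IR1-element mRNA induction in HepG2 cells 24 h after dosing. Endogenous transcription factors drove the cis-regulated reporters; activity was fitted bidirectionally against DMSO.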

[3] = ATG_GRE_CIS: Attagene CIS-FACTORIAL HepG2 Assay for human Glucocorticoid Response Elements (GRE) (AID 2282947); conditions: HepG2 GRE cis-reporter, Attagene multiplex mRNA; actives raise or lower the signal
In short: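 Read-out: fluorescent reporter-transcript fragments separated by capillary electrophoresis after RT-PCR. Transiently transfected HepG2 cells carrying cis-element-driven reporter units were dosed for 24 h; gain or loss of signal fitted against DMSO control.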

[4] = ATG_ISRE_CIS: Attagene CIS-FACTORIAL HepG2 Assay for human Interferon Regulatory Factor 1 (IRF1) binding to an Interferon-Stimulated Response Element (ISRE) (AID 2282948); conditions: HepG2 ISRE cis-reporter (Attagene), mRNA transcription readout; actives raise or lower the signal
In short: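 Uses HepG2 liver cells transfected with cis-regulated reporters and measures mRNA 24 h post-dosing through RT-PCR, primer-extension labelling and capillary electrophoresis, with DMSO as negative control.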

[5] = ATG_M_32_CIS: Attagene CIS-FACTORIAL HepG2 Assay for M32 Transcription Factor (Internal Marker) (AID 2282949); conditions: HepG2 Attagene cis-factorial M32 reporter, mRNA; actives raise or lower the signal;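 also: background control marker of the multiplexed CIS panel rather than a real target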
In short: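 Transient MRTU transfection of HepG2; 24 h compound treatment; TriZol RNA, oligo(dT) RT, reporter PCR, 6-FAM primer extension, HpaI cut, CE. Gain/loss of signal vs DMSO.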

[6] = ATG_M_06_CIS: Attagene CIS-FACTORIAL HepG2 Assay for M06 Transcription Factor (Internal Marker) (AID 2282950); conditions: HepG2 Attagene CIS-FACTORIAL M06 internal marker reporter; actives raise or lower the signal
In short: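 Terse: HepG2, transient MRTU transfection (FuGene 6), 24 h dosing; total RNA, oligo(dT) RT, PCR, FAM label, HpaI cut, capillary electrophoresis; bidirectional fit vs DMSO baseline; background-control endpoint.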

[7] = biological target: Hypoxia-inducible factor 1-alpha (Homo sapiens) (UniProt Q16665); assay: ATG_HIF1a_CIS: Attagene CIS-FACTORIAL HepG2 Assay for human Hypoxia Inducible Factor 1 (HIF1A) (AID 2282951); conditions: HepG2 Attagene cis-factorial HIF1a reporter transcription; actives raise or lower the signal
In short: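 HepG2, transient cis-reporter library, 24 h dosing. RNA → RT (oligo dT) → PCR → 6-FAM primer extension → HpaI → CE. Bidirectional curve fit vs DMSO.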

[8] = biological target: Hepatocyte nuclear factor 6 (Homo sapiens) (UniProt Q9UBC0); assay: ATG_HNF6_CIS: Attagene CIS-FACTORIAL HepG2 Assay for human Hepatocyte Nuclear Factor 6 (HNF6) (AID 2282952); conditions: HepG2 Attagene cis-factorial HNF6 reporter transcription; actives raise or lower the signal
In short: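 Using cis-element reporters in HepG2 liver cells, the assay tracks endogenous factor-driven transcription 24 h post-dosing. Signal comes from 6-FAM-labelled, HpaI-digested RT-PCR fragments, with gain or loss scored against DMSO.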

[9] = biological target: Heat shock factor protein 1 (Homo sapiens) (UniProt Q00613); assay: ATG_HSE_CIS: Attagene CIS-FACTORIAL HepG2 Assay for human Heat Shock Transcription Factor 1 (HSE) (AID 2282953); conditions: HepG2 HSE cis-reporter, Attagene RNA transcription; actives raise or lower the signal
In short: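 Read-out: fluorescence of reporter-specific RT-PCR fragments separated by capillary electrophoresis. HepG2 carrying transfected cis-element reporter units; 24 h dosing; activity fitted in both directions relative to DMSO baseline.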

[10] = ATG_MRE_CIS: Attagene CIS-FACTORIAL HepG2 Assay for human Metal Responsive Element (MRE) (AID 2282954); conditions: HepG2 MRE cis-reporter transcription, Attagene multiplex; actives raise or lower the signal
In short: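 RT-PCR/capillary electrophoresis readout of reporter mRNA, 24 h post-dosing, in HepG2 cells transfected with multiplexed cis-regulated reporter constructs. Gain or loss of signal fitted bidirectionally against DMSO baseline.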

Measured: AC50

Chain of Heat shock factor protein 1 (Homo sapiens) (Q00613 whole entry, looked up, the tested form may be a part): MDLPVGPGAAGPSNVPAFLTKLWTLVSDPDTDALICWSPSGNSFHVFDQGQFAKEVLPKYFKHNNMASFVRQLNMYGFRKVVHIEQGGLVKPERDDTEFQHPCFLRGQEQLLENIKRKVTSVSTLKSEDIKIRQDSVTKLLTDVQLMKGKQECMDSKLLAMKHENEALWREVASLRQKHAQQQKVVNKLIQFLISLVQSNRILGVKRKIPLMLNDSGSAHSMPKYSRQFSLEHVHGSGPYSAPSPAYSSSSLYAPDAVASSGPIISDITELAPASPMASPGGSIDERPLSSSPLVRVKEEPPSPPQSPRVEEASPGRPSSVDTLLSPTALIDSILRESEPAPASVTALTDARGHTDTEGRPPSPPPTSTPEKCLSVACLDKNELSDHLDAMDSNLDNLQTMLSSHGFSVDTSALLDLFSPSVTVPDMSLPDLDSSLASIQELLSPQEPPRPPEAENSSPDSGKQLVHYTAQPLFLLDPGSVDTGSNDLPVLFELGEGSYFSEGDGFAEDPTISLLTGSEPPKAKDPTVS
Chain of Hypoxia-inducible factor 1-alpha (Homo sapiens) (Q16665 whole entry, looked up): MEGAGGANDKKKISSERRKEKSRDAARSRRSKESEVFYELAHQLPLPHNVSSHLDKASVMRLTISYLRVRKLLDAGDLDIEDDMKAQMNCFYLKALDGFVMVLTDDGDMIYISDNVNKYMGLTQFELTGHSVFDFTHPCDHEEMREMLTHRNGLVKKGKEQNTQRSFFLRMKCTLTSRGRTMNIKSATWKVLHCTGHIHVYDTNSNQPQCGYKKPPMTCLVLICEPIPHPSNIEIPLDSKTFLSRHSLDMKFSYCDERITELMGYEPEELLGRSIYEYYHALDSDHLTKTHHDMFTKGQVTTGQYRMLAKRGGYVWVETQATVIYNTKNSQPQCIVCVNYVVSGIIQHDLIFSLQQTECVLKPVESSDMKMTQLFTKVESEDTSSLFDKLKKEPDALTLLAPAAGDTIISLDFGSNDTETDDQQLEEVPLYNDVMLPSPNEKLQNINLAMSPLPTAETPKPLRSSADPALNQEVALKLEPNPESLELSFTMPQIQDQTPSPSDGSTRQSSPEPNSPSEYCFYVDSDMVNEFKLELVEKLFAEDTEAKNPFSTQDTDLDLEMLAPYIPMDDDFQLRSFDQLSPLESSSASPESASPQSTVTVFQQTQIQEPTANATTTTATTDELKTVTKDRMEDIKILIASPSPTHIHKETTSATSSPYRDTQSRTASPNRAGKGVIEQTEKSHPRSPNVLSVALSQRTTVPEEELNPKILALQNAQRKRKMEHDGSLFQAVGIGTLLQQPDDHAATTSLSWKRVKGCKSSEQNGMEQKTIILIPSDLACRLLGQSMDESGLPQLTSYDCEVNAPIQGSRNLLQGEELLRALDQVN
Chain of Bile acid receptor (Homo sapiens) (Q96RI1 whole entry, looked up): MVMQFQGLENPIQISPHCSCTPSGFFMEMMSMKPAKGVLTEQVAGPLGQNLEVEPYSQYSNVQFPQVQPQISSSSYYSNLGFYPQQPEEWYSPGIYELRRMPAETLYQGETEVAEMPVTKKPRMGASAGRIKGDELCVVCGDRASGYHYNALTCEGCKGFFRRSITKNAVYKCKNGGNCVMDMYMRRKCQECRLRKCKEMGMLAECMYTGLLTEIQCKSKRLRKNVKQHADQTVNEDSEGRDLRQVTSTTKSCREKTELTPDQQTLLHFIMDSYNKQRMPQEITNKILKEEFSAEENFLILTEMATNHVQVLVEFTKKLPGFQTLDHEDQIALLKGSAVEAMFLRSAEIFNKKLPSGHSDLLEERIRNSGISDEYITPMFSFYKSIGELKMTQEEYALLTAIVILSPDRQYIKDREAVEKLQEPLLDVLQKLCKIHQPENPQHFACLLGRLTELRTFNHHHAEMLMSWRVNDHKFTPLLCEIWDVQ
Chain of Hepatocyte nuclear factor 6 (Homo sapiens) (Q9UBC0 whole entry, looked up, the tested form may be a part): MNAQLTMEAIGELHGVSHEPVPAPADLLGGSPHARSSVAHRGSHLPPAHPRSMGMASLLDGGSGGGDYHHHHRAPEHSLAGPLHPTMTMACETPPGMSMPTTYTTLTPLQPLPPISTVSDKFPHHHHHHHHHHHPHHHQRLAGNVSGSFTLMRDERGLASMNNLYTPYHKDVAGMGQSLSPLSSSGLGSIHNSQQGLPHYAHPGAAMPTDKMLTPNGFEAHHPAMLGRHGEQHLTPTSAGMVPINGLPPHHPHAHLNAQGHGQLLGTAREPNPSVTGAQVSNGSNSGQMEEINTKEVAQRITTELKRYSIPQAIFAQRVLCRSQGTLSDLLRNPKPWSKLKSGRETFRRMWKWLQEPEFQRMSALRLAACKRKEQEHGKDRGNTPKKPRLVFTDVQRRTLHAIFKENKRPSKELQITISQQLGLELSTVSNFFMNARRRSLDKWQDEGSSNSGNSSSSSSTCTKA

C=C[Si](OCCOC)(OCCOC)OCCOC
inactive: all assays above

CCC1(C)C(=O)N(Cl)C(=O)N1Cl (stereo not given)
active: [4] 49.4 µM | [9] 52.1 µM | [10] 61.4 µM
inactive: all other assays above

COc1ccc(C(=O)/C(Br)=C\C(=O)O)cc1
active: [4] 57.2 µM | [7] 56.1 µM | [9] 174 µM | [10] 55.5 µM
inactive: all other assays above

C=CC(=O)OCCCCCCOC(=O)C=C
active: [2] 42.5 µM | [4] 75.3 µM | [9] 180 µM | [10] 52.4 µM
inactive: all other assays above

O=C1CCCN1C1CCCCC1
inactive: all assays above

CCCCCCCC(=O)OCC(COC(=O)CCCCCCC)OC(=O)CCCCCCC
inactive: all assays above

Cc1c[nH]c(=O)[nH]c1=O
inactive: all assays above

CCN1CCCC1=O
inactive: all assays above

C=CC(=O)NC(C)(C)C
active: [2] 27.5 µM
inactive: all other assays above

COC(=O)c1ccccc1C
inactive: all assays above

CCCCCC(=O)OCC
inactive: all assays above

O=C(O)C1CCC(C(=O)O)CC1 (stereo not given)
inactive: all assays above

CN(C)c1ccc2nc3ccc(=[N+](C)C)cc-3sc2c1
active: [4] 41.6 µM | [7] 0.766 µM
inactive: all other assays above

O=C(OCc1ccccc1)c1ccc(O)cc1
active: [1] 167 µM | [4] 187 µM | [7] 113 µM | [9] 168 µM | [10] 125 µM
inactive: all other assays above

N#Cc1ccc(C(c2ccc(C#N)cc2)n2cncn2)cc1
inactive: all assays above

COC(=O)[C@H](Cc1ccccc1)NC(=O)[C@@H](N)CC(=O)O (H-Asp-Phe-OMe)
inactive: all assays above

CCC(C)c1ccccc1 (stereo not given)
inactive: all assays above

O=C(O)c1ccc2c(c1)C(=O)OC2=O
inactive: all assays above

C=CCCCCCCCCOC(C)=O
inactive: all assays above

Cn1cccc1
inactive: all assays above

CCN1CN(CC)CN(CC)C1
active: [1] 141 µM | [3] 97 µM | [4] 146 µM | [9] 174 µM | [10] 166 µM
inactive: all other assays above

CC1=C(O)C(=O)C(C)O1 (stereo not given)
inactive: all assays above

COC(C=C(C)CCC=C(C)C)OC
inactive: all assays above

CC12CCC(CC1)C(C)(C)O2
inactive: all assays above
